“And” between values parts separate entries of the source, which are not always exact repeats. Equal values may be shown once. Records with an inconclusive call do not appear. The source made the active and inactive calls. Unless noted, the call rests on the fitted dose curve.
How the values were obtained:
[1] = biological target: Bile acid receptor (Homo sapiens) (UniProt Q96RI1); test: qHTS assay for small molecule antagonists of farnesoid X receptor signaling (AID 588526); details: HEK293T FXR-UAS-bla, beta-lactamase ratio, antagonist mode; series mostly up to 76.7 µM; further: potency means the concentration at half of the fitted maximal effect
Bile acid receptor (Homo sapiens), sequence (Q96RI1 whole entry, looked up): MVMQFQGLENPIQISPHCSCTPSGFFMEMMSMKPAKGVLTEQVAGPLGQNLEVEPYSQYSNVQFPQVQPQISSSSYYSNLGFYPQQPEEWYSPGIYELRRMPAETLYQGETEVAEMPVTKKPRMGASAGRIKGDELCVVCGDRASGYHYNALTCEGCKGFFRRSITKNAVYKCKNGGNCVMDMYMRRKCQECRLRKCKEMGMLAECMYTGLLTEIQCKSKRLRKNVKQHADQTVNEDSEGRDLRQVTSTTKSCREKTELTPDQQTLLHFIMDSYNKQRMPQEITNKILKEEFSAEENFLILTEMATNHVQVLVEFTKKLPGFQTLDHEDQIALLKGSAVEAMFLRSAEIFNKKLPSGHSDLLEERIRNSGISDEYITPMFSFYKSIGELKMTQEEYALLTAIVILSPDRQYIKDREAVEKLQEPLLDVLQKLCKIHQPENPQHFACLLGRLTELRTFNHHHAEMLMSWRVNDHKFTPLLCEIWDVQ
How it was run: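 Antagonist mode: titrated compounds tested against chenodeoxycholic acid stimulation (normalized to 50 uM CDCA and DMSO) in GeneBLAzer HEK293T cells for 16 h. Beta-lactamase read by CCF4 fluorescence; IC50 from Hill fits.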

[2] = biological target: Bile acid receptor (Homo sapiens) (UniProt Q96RI1); test: qHTS assay for small molecule agonists of farnesoid X receptor signaling (AID 588527); details: HEK293T FXR-UAS-bla, beta-lactamase ratio, 16 h; activation: stronger effect = higher value;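 further: 0% = vehicle basal and 100% = reference agonist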
How it was run: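 Quantitative HTS used FXR-UAS-bla HEK293T cells with 16 h compound incubation at 37 C. EC50 values came from concentration-response curves normalized to chenodeoxycholic acid.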

[3] = biological target: Peroxisome proliferator-activated receptor delta (Homo sapiens) (UniProt Q03181); test: qHTS assay for small molecule agonists of peroxisome proliferator-activated receptor delta signaling (AID 588534); details: HEK293T PPARdelta-UAS-bla, beta-lactamase ratio, 18 h; series mostly up to 76.7 µM;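 further: 0% = DMSO basal wells and 100% = positive control agonist at 10 µM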
Peroxisome proliferator-activated receptor delta (Homo sapiens), sequence (Q03181 whole entry, looked up): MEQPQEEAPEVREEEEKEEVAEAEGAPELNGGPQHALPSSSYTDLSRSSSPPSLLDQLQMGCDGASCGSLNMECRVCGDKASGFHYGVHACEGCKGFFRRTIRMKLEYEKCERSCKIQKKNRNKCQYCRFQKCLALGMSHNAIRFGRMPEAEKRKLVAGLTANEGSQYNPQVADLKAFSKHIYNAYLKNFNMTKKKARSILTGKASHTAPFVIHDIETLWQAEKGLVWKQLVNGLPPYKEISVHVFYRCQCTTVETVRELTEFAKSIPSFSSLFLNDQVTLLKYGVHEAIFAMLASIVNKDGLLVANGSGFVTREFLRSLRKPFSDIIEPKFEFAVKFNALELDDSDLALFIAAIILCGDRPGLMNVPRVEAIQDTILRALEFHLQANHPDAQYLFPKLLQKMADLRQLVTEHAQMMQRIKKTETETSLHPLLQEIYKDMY
How it was run: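 Cells carrying a PPAR-delta beta-lactamase reporter were treated with compounds for 18 h at 37 °C in agonist mode. CCF4 fluorescence was read after 2 h; EC50 and efficacy from Hill fits.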

[4] = qHTS assay for small molecule antagonists of peroxisome proliferator-activated receptor delta signaling (AID 588535; active means well fitted inhibition curve with a large enough effect in the signal ratio, with a control signal flat, not every such curve was filed as active; the % refers to the signal ratio;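 on max response: cells co-treated with a PPAR-delta agonist as stimulator during compound exposure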); details: HEK293T PPARd-UAS-bla, beta-lactamase FRET ratio, 18 h; 460 nm channel
How it was run: (§1)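 Antagonist-mode beta-lactamase reporter (GeneBLAzer PPAR-delta-UAS-bla) in HEK293T cells, 2% charcoal/dextran FBS, 4000 cells/well. Compound titrations, 18 h at 37 C; CCF4 ratio read, IC50 and efficacy from Hill fits.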

[5] = biological target: Peroxisome proliferator-activated receptor delta (Homo sapiens) (UniProt Q03181); test: as above; details: HEK293T PPARd-UAS-bla, beta-lactamase FRET ratio, 18 h; series mostly up to 76.7 µM
How it was run: as §1

[6] = biological target: Vitamin D3 receptor (Homo sapiens) (UniProt P11473); test: qHTS assay for small molecule antagonists of vitamin D receptor signaling (AID 588541); details: HEK293T VDR-UAS-bla, beta-lactamase ratio, antagonist mode; series mostly up to 76.7 µM;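 further: receptor activated by calcitriol during compound treatment; on the % scale 0 is the no-effect control and ±100 the full control effect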
Vitamin D3 receptor (Homo sapiens), sequence (P11473 whole entry, looked up): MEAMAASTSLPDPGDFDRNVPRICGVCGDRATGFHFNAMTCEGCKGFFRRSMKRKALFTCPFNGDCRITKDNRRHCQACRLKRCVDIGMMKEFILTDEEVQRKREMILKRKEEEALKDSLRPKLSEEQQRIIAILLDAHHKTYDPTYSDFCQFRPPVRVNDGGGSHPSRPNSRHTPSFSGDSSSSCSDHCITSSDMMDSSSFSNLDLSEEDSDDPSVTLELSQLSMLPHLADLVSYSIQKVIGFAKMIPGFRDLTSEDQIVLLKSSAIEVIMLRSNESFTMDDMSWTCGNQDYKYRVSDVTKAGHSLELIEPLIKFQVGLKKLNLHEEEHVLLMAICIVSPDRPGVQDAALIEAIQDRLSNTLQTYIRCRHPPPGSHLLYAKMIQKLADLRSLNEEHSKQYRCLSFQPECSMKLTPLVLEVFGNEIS
How it was run: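 VDR-UAS-bla HEK293T cells in 2% charcoal-stripped FBS were stimulated with 1-alpha,25-dihydroxyvitamin D3 (3 nM final) plus compound for 16 h at 37 C. The beta-lactamase CCF4 readout was normalized to 50 nM agonist and DMSO, and Hill fits gave IC50.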

[7] = biological target: Vitamin D3 receptor (Homo sapiens) (UniProt P11473); test: qHTS assay for small molecule agonists of vitamin D receptor signaling (AID 588543); details: HEK293T VDR-UAS-bla, beta-lactamase ratio, 16 h; series mostly up to 76.8 µM;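 further: 0% = DMSO basal and 100% = reference agonist control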
How it was run: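 Reporter cells (HEK293T, VDR-UAS-bla) were seeded in medium with 2% charcoal-stripped serum and incubated 5 h, then compounds in concentration series were added for 16 h at 37 °C. Stimulation was scaled between DMSO basal and 50 nM 1α,25-dihydroxyvitamin D3.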

[8] = biological target: Retinoic acid receptor RXR-alpha (Homo sapiens) (UniProt P19793); test: qHTS assay for small molecule agonists of retinoid X receptor alpha signaling (AID 588544); details: HEK293T RXRa-UAS-bla, beta-lactamase reporter, 18 h; series mostly up to 76.7 µM;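 further: 0% = DMSO basal wells and 100% = reference agonist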
Retinoic acid receptor RXR-alpha (Homo sapiens), sequence (P19793 whole entry, looked up): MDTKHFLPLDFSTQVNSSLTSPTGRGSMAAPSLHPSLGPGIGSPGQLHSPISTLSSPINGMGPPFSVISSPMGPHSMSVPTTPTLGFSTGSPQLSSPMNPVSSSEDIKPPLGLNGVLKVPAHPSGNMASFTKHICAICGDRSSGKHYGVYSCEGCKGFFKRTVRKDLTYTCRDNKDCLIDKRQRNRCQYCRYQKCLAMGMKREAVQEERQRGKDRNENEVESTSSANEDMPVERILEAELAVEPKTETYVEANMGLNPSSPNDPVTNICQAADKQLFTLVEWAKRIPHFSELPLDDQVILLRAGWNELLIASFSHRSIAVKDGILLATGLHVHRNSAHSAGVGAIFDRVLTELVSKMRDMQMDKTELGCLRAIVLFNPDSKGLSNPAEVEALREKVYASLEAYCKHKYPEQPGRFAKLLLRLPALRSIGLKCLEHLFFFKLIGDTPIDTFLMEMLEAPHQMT

[9] = qHTS assay for small molecule antagonists of retinoid X receptor alpha signaling (AID 588546; active means well fitted inhibition curve with a large enough effect in the signal ratio, with a control signal flat, not every such curve was filed as active; the % refers to the signal ratio; further: potency means the concentration at half of the fitted maximal effect;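 on max response: cells stimulated with 9-cis-retinoic acid as agonist; on the % scale 0 is the no-effect control and ±100 the full control effect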); details: HEK293T RXRa-UAS-bla, beta-lactamase ratio, antagonist mode; measured here: W530 green channel, cytotoxicity proxy
How it was run: (§2)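 Beta-lactamase reporter inhibition, read as CCF4 fluorescence ratio (ex 405, em 460/530 nm) after 2 h at RT. HEK293T UAS-bla cells, 2500/well, were stimulated with 9-cis-RA at 500 or 100 nM final alongside test compound for 18 h at 37 C.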

[10] = biological target: Retinoic acid receptor RXR-alpha (Homo sapiens) (UniProt P19793); test: as above; details: HEK293T RXRa-UAS-bla, beta-lactamase ratio, antagonist mode
How it was run: as §2

[11] = qHTS assay for environmental chemicals that activate the Aryl hydrocarbon Receptor (AhR) signaling pathway (AID 651777; active means well fitted curve in the direction sought with a large enough effect; an effect the other way counts as inactive or inconclusive; further: % of control where 0% means no effect; nearly all actives have a fitted effect of over 15% in size); details: 1A2-DRE human hepatoma cells, luciferase, 24 h; activation: stronger effect = higher value
How it was run: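 Luminescence read-out: One-Glo added for 30 min at RT after 24 hr compound treatment (37 C, 5% CO2) of human hepatoma cells expressing a DRE/CYP1A2 promoter–luciferase reporter; increased signal indicates AhR activation.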

[12] = biological target: Peroxisome proliferator-activated receptor alpha (Homo sapiens) (UniProt Q07869); test: qHTS assay for small molecule agonists of the peroxisome proliferator-activated receptor alpha (PPARalpha) signaling pathway (AID 651778; active means well fitted curve in the direction sought with a large enough effect; an effect the other way counts as inactive or inconclusive; further: % of control where 0% means no effect); details: PathHunter PPARalpha complementation, chemiluminescence, 6 h; max response: stronger effect = higher value
Peroxisome proliferator-activated receptor alpha (Homo sapiens), sequence (Q07869 whole entry, looked up, the tested form may be a part): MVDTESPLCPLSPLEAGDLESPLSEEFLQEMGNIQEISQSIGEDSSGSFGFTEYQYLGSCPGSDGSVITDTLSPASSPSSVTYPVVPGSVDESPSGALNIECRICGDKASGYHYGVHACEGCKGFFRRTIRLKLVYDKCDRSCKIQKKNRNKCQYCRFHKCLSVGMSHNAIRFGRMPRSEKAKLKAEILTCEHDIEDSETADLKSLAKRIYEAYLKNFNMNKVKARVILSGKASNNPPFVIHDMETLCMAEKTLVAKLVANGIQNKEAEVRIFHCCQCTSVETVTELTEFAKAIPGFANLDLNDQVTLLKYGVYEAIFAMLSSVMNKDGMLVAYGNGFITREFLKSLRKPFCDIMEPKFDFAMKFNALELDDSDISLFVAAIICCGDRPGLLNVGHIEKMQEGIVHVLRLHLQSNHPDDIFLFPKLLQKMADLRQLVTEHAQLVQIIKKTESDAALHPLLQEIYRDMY
How it was run: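 Enzyme-fragment complementation assay in which ligand-bound PPARalpha translocates and forms an active enzyme that generates chemiluminescence. Cells were plated overnight, exposed to compound for 6 hr at 37 C, and then given detection reagent for 60 min at room temperature.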

[13] = qHTS assay for small molecule agonists of the antioxidant response element (ARE) signaling pathway measured by Nrf2-dependant transcriptional activity (AID 720636; active means well fitted curve in the direction sought with a large enough effect in the repeat runs; an effect the other way counts as inactive or inconclusive;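 further: HepG2 cells with an ARE-driven luciferase reporter; % of control where 0% means no effect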); details: ARE-luc HepG2, Nrf2 luciferase reporter, 16 h; series mostly up to 92.4 µM
How it was run: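 HepG2 ARE-luc reporter line, 1% dialyzed FBS; 6 hr attachment at 37 C, compound pinned in, 16 hr at 37 C/5% CO2; ONE-Glo, 30 min RT, luminescence read.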

[14] = qHTS assay for cell viability of HEK293 cells (AID 743288; active means well fitted curve in the direction sought with a large enough effect; an effect the other way counts as inactive or inconclusive; further: on the % scale 0 is the no-effect control and ±100 the full control effect; nearly all actives have a fitted effect of over 50% in size); details: ATP luminescence (CellTiter-Glo), 18 h; max response: stronger effect = lower value
How it was run: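 HEK293 parental, 2,000 cells/well; ≥5 h pre-incubation 37 C; pintool compound addition; 18 h, 37 C; CellTiter-Glo 30 min RT; luminescence read.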

[15] = qHTS assay for cell viability of the p53RE-bla HCT-116 cell line (AID 743292; active means well fitted curve in the direction sought with a large enough effect; an effect the other way counts as inactive or inconclusive; further: on the % scale 0 is the no-effect control and ±100 the full control effect; nearly all actives have a fitted effect of over 55% in size); details: p53RE-bla HCT-116 viability, ATP luminescence, 16 h; series mostly up to 95 µM
How it was run: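 Luminescent ATP quantitation (CellTiter-Glo) served as the viability read-out; reagent was added after 16 h compound exposure at 37 C and read after 30 min at room temperature. Cells: p53RE-bla HCT-116, 4,000 per well.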

[16] = biological target: Nuclear receptor subfamily 1 group I member 2 (Rattus norvegicus) (UniProt Q9R1A7); test: qHTS assay for small molecule activators of the rat pregnane X receptor (rPXR) signaling pathway (AID 651751; call rule not given here; further: 0% is about no effect); details: rPXR reporter cells, luciferase (One-Glo), 24 h
Nuclear receptor subfamily 1 group I member 2 (Rattus norvegicus), sequence (Q9R1A7 whole entry, looked up): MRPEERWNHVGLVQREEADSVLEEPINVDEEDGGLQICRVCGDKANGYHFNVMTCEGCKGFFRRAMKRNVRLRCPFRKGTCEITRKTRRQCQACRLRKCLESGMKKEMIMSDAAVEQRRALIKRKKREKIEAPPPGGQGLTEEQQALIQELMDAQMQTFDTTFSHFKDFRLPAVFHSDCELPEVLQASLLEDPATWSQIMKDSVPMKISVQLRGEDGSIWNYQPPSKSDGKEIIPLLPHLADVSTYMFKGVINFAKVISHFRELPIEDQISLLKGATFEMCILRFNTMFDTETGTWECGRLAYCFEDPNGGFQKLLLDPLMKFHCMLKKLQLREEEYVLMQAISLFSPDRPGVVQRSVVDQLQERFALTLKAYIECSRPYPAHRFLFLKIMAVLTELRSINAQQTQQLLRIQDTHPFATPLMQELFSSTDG

[17] = biological target: Thyroid hormone receptor beta (Homo sapiens) (UniProt P10828); test: qHTS assay for small molecule agonists of thyroid hormone receptor beta signaling (AID 588545); details: TR-UAS-bla GripTite HEK 293, beta-lactamase ratio, agonist mode, 18 h; series mostly up to 76.7 µM
Thyroid hormone receptor beta (Homo sapiens), sequence (P10828 whole entry, looked up): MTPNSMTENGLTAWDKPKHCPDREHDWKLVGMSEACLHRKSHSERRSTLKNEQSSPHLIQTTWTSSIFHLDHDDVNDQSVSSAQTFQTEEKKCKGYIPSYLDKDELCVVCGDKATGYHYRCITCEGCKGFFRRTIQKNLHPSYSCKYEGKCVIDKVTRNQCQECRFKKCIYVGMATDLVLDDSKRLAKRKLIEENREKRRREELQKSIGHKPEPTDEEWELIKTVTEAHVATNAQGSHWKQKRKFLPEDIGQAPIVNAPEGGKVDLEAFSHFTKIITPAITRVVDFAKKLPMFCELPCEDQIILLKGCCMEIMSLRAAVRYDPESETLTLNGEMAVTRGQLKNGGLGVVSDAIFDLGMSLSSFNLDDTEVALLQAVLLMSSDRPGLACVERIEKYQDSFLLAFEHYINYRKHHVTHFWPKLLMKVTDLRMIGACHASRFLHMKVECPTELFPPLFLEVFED
How it was run: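 In this cell-based screen, titrated compounds act on HEK 293 cells held in medium with 2% charcoal/dextran FBS, NEAA and pyruvate for 18 hrs at 37 C. Responses are expressed relative to T3 (10 nM) as 100% and basal DMSO as 0%.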

[18] = qHTS assay for small molecule activators of the p53 signaling pathway (AID 651743; active means well fitted activation curve with a large enough effect in the signal ratio, not every such curve was filed as active; the % refers to the signal ratio; further: % of control where 0% means no effect); details: HCT-116 p53RE-bla, beta-lactamase FRET ratio, 16 h; activation: stronger effect = higher value
How it was run: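 p53RE-bla HCT-116 cells carrying a beta-lactamase reporter under p53 response elements were exposed to compounds for 16 hours at 37 C. Reporter activity read as fluorescence after 2 hours at room temperature with LiveBLAzer B/G FRET substrate.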

[19] = qHTS assay for small molecule agonists of the antioxidant response element (ARE) signaling pathway measured by Nrf2-dependant transcriptional activity - cell viability counter screen (AID 720653; active means well fitted curve in the direction sought with a large enough effect in the repeat runs; an effect the other way counts as inactive or inconclusive; further: on the % scale 0 is the no-effect control and ±100 the full control effect); details: ARE-bla HepG2 viability, CellTiter-Glo ATP luminescence, 16 h; max response: stronger effect = lower value
How it was run: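 ARE-bla HepG2 cells treated with compounds for 16 h at 37C; this counter screen measures viability as intracellular ATP by CellTiter-Glo luminescence after 30 min at room temperature.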

[20] = qHTS assay for small molecule activators of the nuclear factor-kappa B (NF-kB) signaling pathway (AID 651749; active means well fitted activation curve with a large enough effect in the signal ratio; the % refers to the signal ratio; further: % of control where 0% means no effect); details: NF-kB-bla ME-180 cells, beta-lactamase FRET ratio, 16 h; activation: stronger effect = higher value
How it was run: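 NF-kB-bla ME-180 cells carrying a beta-lactamase reporter under an NF-kB response element, 2,000 cells/well, exposed to compound for 16 hr at 37C; FRET-based beta-lactamase fluorescence read-out of pathway activation.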

Cc1ccn2nc(S(=O)(=O)Nc3c(F)cccc3F)nc2n1
inactive: Potency [1] | activation [2] -2.19% | outcome [3] | Potency [5] | Potency [6] | outcome [7] | Potency [8] | max response [10] -2.18% | activation [11] -0.461% | max response [12] 0.276% | Potency [13] | max response [14] -3.63% | Potency [15] | max response [16] -3.4%
35.3%: max response [4]
2.3%: max response [9]

C#CCC1=C(C)[C@H](OC(=O)[C@H]2[C@H](C=C(C)C)C2(C)C)CC1=O
-0.262%: max response [9]
inactive: Potency [1] | activation [2] 1.85% | outcome [3] | Potency [5] | Potency [6] | outcome [7] | Potency [8] | Potency [17] | max response [10] -4.47% | activation [18] 1.18% | activation [11] 9.06% | max response [12] 3.44% | Potency [13] | max response [19] -1.44% | max response [14] -10.8% | Potency [15]
25.2%: max response [4]

COC(=O)C(C)Oc1ccc(Oc2ccc(Cl)cc2Cl)cc1 (stereo not drawn)
inactive: Potency [1] | activation [2] -6.35% | outcome [3] | Potency [8] | Potency [17] | max response [10] -16.7% | activation [18] -3.5% | activation [20] -0.397% | Potency [13] | max response [19] -5.74% | max response [14] -4.71% | Potency [15] | max response [16] -0.585%
-8.87%: max response [9]

CC1COC(Cn2cncn2)(c2ccc(Oc3ccc(Cl)cc3)cc2Cl)O1 (stereo not drawn)
9.03%: max response [9]
active: Potency [1] 44.7 µM | Potency [10] 39.8 µM
inactive: activation [2] 3.21% | Potency [17] | activation [18] 12.1% | activation [11] 14.3% | max response [12] 6.01% | Potency [13] | max response [14] -29.8% | Potency [15] | max response [16] -12.8%

O=C(O)c1c(Cl)ccc2cc(Cl)cnc12
3.11%: max response [9]
inactive: Potency [1] | activation [2] 0.431% | outcome [3] | Potency [5] | Potency [6] | outcome [7] | Potency [8] | Potency [17] | max response [10] -13.1% | activation [20] -0.182% | activation [11] 2.06% | max response [12] -2.09% | Potency [13] | max response [19] -9.56% | max response [14] -11.4% | Potency [15] | max response [16] -2.15%
71.4%: max response [4]

CCCN(CCOc1c(Cl)cc(Cl)cc1Cl)C(=O)n1ccnc1
inactive: Potency [1] | activation [2] 4.58% | outcome [3] | Potency [5] | Potency [17] | max response [12] -1.45% and -1.52% | Potency [13] | max response [19] -20.2% and 3.11% | max response [14] -28.6% and -28.7% | Potency [15]
26.8% and 55.9%: max response [4]

CCCC(Cl)CCCC(Cl)CCC(Cl)CCC(Cl)CCC(Cl)CCCC(Cl)CCC (stereo not drawn)
inactive: activation [2] 1.98%

CC[C@H](C)C1O[C@]2(C=C[C@@H]1C)C[C@@H]1C[C@@H](C/C=C(\C)[C@@H](O[C@H]3C[C@H](OC)[C@@H](O[C@H]4C[C@H](OC)[C@H](NC(C)=O)[C@H](C)O4)[C@H](C)O3)[C@@H](C)/C=C/C=C3\CO[C@@H]4[C@H](O)C(C)=C[C@@H](C(=O)O1)[C@]34O)O2 (stereo partly drawn)
inactive: activation [2] 6.91%

O=C(O)C(Oc1ccc(Cl)cc1)Oc1ccc(Cl)cc1
inactive: activation [2] -1.96%

O=C=Nc1ccc(Cl)c(Cl)c1
inactive: activation [2] 2.96%

c1ccc2cc3ccccc3cc2c1
inactive: activation [2] -1.8%

CC1(C(=O)Nc2ccc(O)c(Cl)c2Cl)CCCCC1
-23.6%: max response [9]
inactive: Potency [1] | outcome [3] | Potency [5] | Potency [6] | outcome [7] | Potency [8] | Potency [17] | max response [10] -4.55% | activation [18] 0.119% | activation [20] 0.744% | activation [11] 0.158% | max response [12] 3.06% | max response [19] 4.3% | max response [14] -8.66% | Potency [15] | max response [16] 1.26%
11.8%: max response [4]

— PubChem BioAssay (NCATS)
